Drawing on PubChem BioAssay (NCATS), this text covers Potency for 40 compounds.

Results filed as inconclusive are left out. Entries that show only a call come without a potency. The source made the active and inactive calls. Calls follow the shape of the dose curve; as a rule, active = well fitted cell-killing curve with a large enough effect; inconclusive = small, poorly fitted or top-dose-only effect, or effect the other way; inactive = no such curve, though single readings can be large or run the other way.
Potency is read from the fitted curve at half-maximal effect.

The assay can be described thus: Viability qHTS for spleen associated tyrosine kinase inhibitor (SYKi) naive MV4-11 cells (AID 1963823). Also: nearly all actives have a fitted effect of over 40% in size. Conditions: MV4-11 AML viability, CellTiter-Glo luminescence, 72 h; series mostly up to 45 µM. The method, boiled down: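 Viability of MV4-11 AML cells lacking prior SYK inhibitor exposure is scored by CellTiter-Glo luminescence following 72 hr compound incubation at 37 C, 5% CO2, seeded at 500 cells per well.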
For the compound `CC(=O)O[C@@H]1[C@H]2[C@@H](OC(=O)c3ccccc3)[C@@H](C)C[C@]2(O)[C@H](OC(C)=O)[C@@]2(C)[C@@H]3CC(C)(C)C(=O)[C@]3(OC(C)=O)C[C@@]12C`, the Potency entry was “inactive”.

Regarding `CCc1c(-c2ccccc2)c(-c2ccccc2)nn1-c1ccccc1-c1cccc(OCC(=O)O)c1`, the Potency entry was “inactive”.

On to `C=CC(C)(C)O[C@@H]1O[C@H](CO[C@@H]2OC[C@](O)(CO)[C@H]2O)[C@@H](O)[C@H](O)[C@H]1O`, for which the Potency result was “inactive”.

`CC(O)CCc1ccc(O[C@@H]2O[C@H](CO)[C@@H](O)[C@H](O)[C@H]2O)cc1` (stereo not given in full): the Potency entry is “inactive”.

As to `C=C1CC[C@H]2[C@@](C)(CCC(O)[C@@]2(C)CO)[C@@H]1CCC1=CCOC1=O` (stereo not given in full), the Potency entry was “inactive”.

`COc1cc(O)c2c(c1)C1=C[C@H](O)[C@@H](O)C[C@]1(C)OC2=O`: the Potency result was “inactive”.

`CN([C@H]1c2cc(OCCCC(F)(F)F)ccc2OC(C)(C)[C@@H]1O)S(C)(=O)=O`: the Potency result is “inactive”.

As to `COc1cc(/C=C/C(=O)OC[C@H]2O[C@@H](OC3OC=C(C(=O)O)C4C(O)CC(C)(O)C34)[C@H](O)[C@@H](O)[C@@H]2O)cc(OC)c1O` (stereo not given in full), the Potency entry was “inactive”.

`O=C(O)c1c[nH]c2c(ccc3ccccc32)c1=O`: the Potency was 23.1 µM (active).

Take `COc1cc(C2OCC3C(c4ccc(OC5OC(CO)C(O)C(O)C5O)c(OC)c4)OCC23)ccc1O` (stereo not given): the Potency result is “inactive”.

For the compound `C[C@@H]1O[C@@H](OC[C@H]2O[C@@H](OCC3CCC4CC3C4(C)C)[C@H](O)[C@@H](O)[C@@H]2O)[C@H](O)[C@H](O)[C@H]1O` (stereo not given in full), the Potency result was “inactive”.

With `CC(C)CC(=O)c1c(O)cc2c(c1O)C(CC(C)C)C1=C(O2)C(C)(C)C(=O)C(C)(C)C1=O` (stereo not given), the Potency is 8.93 µM (active).

Take `Cc1cc(O)c(C(C)C)cc1Cl`: the Potency entry is “inactive”.

Take `CC(=O)OC1C(O)/C(C)=C\C2C(OC(=O)c3ccccc3)C(C)CC2(OC(C)=O)C(OC(C)=O)C(C)/C=C/C(C)(C)C1OC(C)=O` (stereo not given): the Potency entry was “inactive”.

For `COc1c2cc(c(O)c1OC)-c1cc(ccc1O)CCC(O)CCCC2` (stereo not given), the Potency was 12.8 µM (active).

As to `CCN(CC)Cc1cccc(/C=C/c2nc3ccc(F)cc3c(=O)n2-c2ccccc2Cl)n1`, the Potency was 11.6 µM (active).

As for `O=c1c2ccccc2nc2n1CCC2O` (stereo not given), the Potency result is “inactive”.

On to `C=CC1(C)CC2CCC3C(C)(C(=O)O)CCCC3(C)C2=CC1=O` (stereo not given), for which the Potency result was “inactive”.

Consider `CC(C)C[C@H](NC(=O)[C@@H]1O[C@H]1C(=O)O)C(=O)NCCCCN=C(N)N`, for which the Potency entry was “inactive”.

Consider `CC(=O)SC[C@@H](Cc1ccccc1)C(=O)NCC(=O)OCc1ccccc1`, for which the Potency entry was “inactive”.

Regarding `C=C(COC(=O)CC(C)C)C1Cc2cc(C(C)=O)ccc2O1` (stereo not given), the Potency entry is “inactive”.

In the case of `CC[C@@H](C)[C@H]1C(=O)O[C@H](C(C)C)C(=O)N(C)[C@@H](C(C)C)C(=O)O[C@H](C(C)C)C(=O)N(C)[C@@H](C(C)C)C(=O)O[C@H](CC(C)C)C(=O)N1C`, the Potency is 1.53 µM (active).

Take `COC(=O)[C@H](OC(C)=O)[C@H]1C(C)(C)C(=O)[C@H]2CC3=C4CC(=O)O[C@@H](c5ccoc5)[C@]4(C)CCC3[C@@]1(C)C2=O` (stereo not given in full): the Potency entry was “inactive”.

Turning to `CCCCCOC(=O)Nc1nc(=O)n(C2O[C@H](C)[C@@H](O)[C@H]2O)cc1F` (stereo not given in full), the Potency result was “inactive”.

Turning to `CN(C)CCn1cc(S(=O)(=O)c2cccc(F)c2)c2cccnc21`, the Potency entry was “inactive”.

Regarding `COc1cc(/C=C/C(=O)O[C@H]2[C@H](O)[C@@H](CO)O[C@@]2(CO)O[C@H]2O[C@H](COC(=O)c3ccc(O)cc3)[C@@H](O)[C@H](O)[C@H]2O)cc(OC)c1OC`, the Potency result was “inactive”.

As to `C=CC1(C)C=C2CCC3C(C)(C)C(O[C@@H]4O[C@@H](CO)[C@H](O)[C@H]4O)CCC3(C)C2CC1O[C@@H]1O[C@H](C)[C@H](O)[C@H](O)[C@H]1O` (stereo not given in full), the Potency entry was “inactive”.

For the compound `COC(=O)C1=CO[C@@H](O[C@@H]2O[C@H](COC(=O)/C=C/c3cc(OC)c(O)c(OC)c3)[C@@H](O)[C@H](O)[C@H]2O)[C@@H]2C(CO)=CC[C@H]12`, the Potency result was “inactive”.

Turning to `COc1ccc(S(=O)(=O)Nc2nc(-c3cccc([N+](=O)[O-])c3)cs2)cc1OC`, the Potency entry is “inactive”.

Consider `C[C@@H]1CC[C@@]23CC[C@]4(C)[C@@](C=CC5[C@@]6(C)CC[C@H](O)C(C)(C)C6CC[C@]54C)(OC2=O)C3[C@H]1C` (stereo not given in full), for which the Potency result was “inactive”.

Regarding `COC(=O)[C@H](O)[C@H]1C(C)(C)[C@H](OC(=O)C(C)C)[C@@]2(O)C(=O)[C@]1(C)C1CC[C@]3(C)C(CC(=O)O[C@H]3c3ccoc3)[C@]13O[C@@H]32` (stereo not given in full), the Potency result is “inactive”.

On to `CC1C(=O)CC2C3CCC(C(=O)O)C12CC3(C)CO` (stereo not given), for which the Potency result was “inactive”.

As for `CC[N+](CC)(CC)CCOC(=O)C(C1CCCC1)C1CCCC1`, the Potency was 18.8 µM (active).

As for `CCC(CC)n1ccc2c(C(=O)NCc3c(C)cc(C)[nH]c3=O)cc(C#N)cc21`, the Potency result is “inactive”.

For `CCC(C)C(=O)Oc1cc(C)ccc1C1(COC(=O)C(C)C)CO1` (stereo not given), the Potency was 2.86 µM (active).

For `CC(=O)OC[C@]12[C@H](OC(C)=O)[C@H](OC(=O)c3ccccc3)[C@@H]3[C@@H](OC(C)=O)[C@]1(OC3(C)C)[C@H](C)C[C@H](OC(=O)c1ccccc1)[C@@H]2OC(=O)c1ccccc1`, the Potency result is “inactive”.

As to `COc1ccc(-c2cnc3ccc(NCc4ccc(S(N)(=O)=O)cc4)nn23)cc1OC`, the Potency is 0.92 µM (active).

Consider `CC(=O)O[C@@H]1C[C@H](O)[C@@]23CO[C@H](O)[C@]1(C)C2C[C@@H](O)[C@]1(C)C3C(=O)[C@H](OC(C)=O)[C@@]2(C)[C@H](c3ccoc3)C[C@H]3O[C@]321` (stereo not given in full), for which the Potency is 0.0385 µM (active).

`Cc1ccc(Cl)cc1N(CC(=O)Nc1c(F)cccc1F)S(C)(=O)=O`: the Potency was 5.17 µM (active).

As to `CC(C)C(N)C(=O)OCCOCn1cnc2c(=O)[nH]c(N)nc21` (stereo not given), the Potency entry was “inactive”.
